Test results reported in PubChem BioAssay (NCI).
About 79,000 compounds went through this panel and 15% of them were active in at least one assay; those are over-represented in the sample as a whole. Unmarked numbers belong to inactive results. Calls of active or inactive are those of the source. No stated cut-off is given here; in the data, active means growth inhibition above about 70%; inactive means the rest.

Experiment: NCI Yeast Anticancer Drug Screen. Data for the rad18 strain (AID 177)
Settings: S. cerevisiae rad18 mutant growth inhibition, hits give high values
Description: Growth inhibition of yeast strains with defined genetic alterations is measured as a screen for potential anti-cancer activity. Selected strains with alterations in DNA damage repair or cell cycle control were exposed to compounds and growth inhibition was measured relative to vehicle treated controls. The strain used in this assay is rad18

Compound	growth inhibition (at 1.2 µM)	growth inhibition (at 3.7 µM)	growth inhibition (at 11.0 µM)	growth inhibition (at 33.0 µM)	growth inhibition (at 100.0 µM)
COC(=O)c1ccc2c(c1)Cc1ccccc1-2	-1%	1%	6%	4%	9%
CCOP1(=O)C=C(Sc2ccc([N+](=O)[O-])cc2[N+](=O)[O-])C(C)(C)O1 (stereo not given)	0%	9%	28%	66%	92% (active)
Cc1cc(C)c(N2C(=O)CC(Sc3ccccc3N)C2=O)c(C)c1 (stereo not given)	-54%	-45%	-38%	-47%	-44%
COC(=O)CSc1nnc(CSc2ccc(Cl)cc2)n1-c1ccccc1	-1%	2%	4%	8%	9%
Cc1ccc(S(=O)(=O)N/N=C/C2(c3ccccc3)c3ccccc3-c3ccccc32)cc1	50%	52%	80% (active)	91% (active)	89% (active)
O=C(NC(=S)Nc1ccccn1)c1ccccc1	-60%	-56%	-29%	-38%	-43%
Cc1cccc(/C=N/NC(=S)N(C)CCc2ccccn2)n1	92% (active)	96% (active)	98% (active)	98% (active)	98% (active)
O=C1c2cccc3cc([N+](=O)[O-])cc(c23)C(=O)N1CCN1CCCC1	24%	23%	33%	15%	73% (active)
